# Results: PubChem BioAssay (EPA / NIEHS)
# Activity calls are given as the source filed them. How the source made its calls: active means hit-call score of the fitted dose curve at least 0.9, where 1 is the maximum; inactive means score below 0.9.
# How the values were obtained:
# [1] = CEETOX_H295R_PROG: CeeTox H295R High-throughput Steroidogenesis Assay for Progesterone (PROG) (AID 2283442); details: actives raise or lower the signal;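 on AC50: human H295R adrenal cells primed with 10 µM forskolin before dosing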
# Method in brief: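 H295R human adrenal cells were prestimulated with 10 uM forskolin for 48 h, then exposed to test chemical (0.1% DMSO final) for 48 h. Medium progesterone was MTBE-extracted and quantified by HPLC-MS/MS, with bidirectional fitting against DMSO.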
# [2] = read-out: Tumor necrosis factor receptor superfamily member 6 (Homo sapiens) (UniProt P25445); assay: LTEA_HepaRG_FAS: Life Technologies and Expression Analysis (LTEA) Assay for Fas cell surface death receptor (FAS) using HepaRG (AID 2283447); details: mRNA level, 48 h; actives raise or lower the signal
# Method in brief: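 Differentiated human HepaRG cells, pre-cultured 48 h, were exposed in duplicate for 48 h to 8-point half-log concentrations (top 100 uM, 0.5% DMSO) in serum-free induction medium; FAS mRNA measured by qRT-PCR, normalized to ACTB/GAPDH/POLR2A, bidirectional fit versus DMSO.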
# [3] = read-out: Cyclin Dependent Kinase Inhibitor 1A (CDKN1A), CDKN1A (gene 1026); assay: LTEA_HepaRG_CDKN1A: Life Technologies and Expression Analysis (LTEA) Assay for Cyclin Dependent Kinase Inhibitor 1A (CDKN1A) using HepaRG (AID 2283450); details: mRNA level, 48 h; actives raise or lower the signal
# Method in brief: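 Differentiated human HepaRG cells, pre-cultured 48 h, were exposed in duplicate for 48 h in serum-free induction medium to eight half-log concentrations up to 100 uM (0.5% DMSO). CDKN1A mRNA was measured by qRT-PCR, normalized to ACTB/GAPDH/POLR2A, bidirectionally fitted versus DMSO.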
# [4] = read-out: Cyclin D1 (CCND1), CCND1 (gene 595); assay: LTEA_HepaRG_CCND1: Life Technologies and Expression Analysis (LTEA) Assay for Cyclin D1 (CCND1) using HepaRG (AID 2283451); details: mRNA level, 48 h; actives raise or lower the signal
# Method in brief: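 Differentiated human HepaRG cells in serum-free induction medium were exposed 48 h to eight half-log concentrations up to 100 uM in 0.5% DMSO; mRNA quantified by TaqMan qRT-PCR, normalized to ACTB, GAPDH, POLR2A, fitted bidirectionally versus DMSO.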
# [5] = read-out: catalase (CAT), CAT (gene 847); assay: LTEA_HepaRG_CAT: Life Technologies and Expression Analysis (LTEA) Assay for catalase (CAT) using HepaRG (AID 2283452); details: mRNA level, 48 h; actives raise or lower the signal
# Method in brief: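 Differentiated HepaRG cells in serum-free induction medium were dosed 48 h in duplicate, eight half-log concentrations from 100 uM in 0.5% DMSO. Transcript measured by TaqMan qRT-PCR, normalised to ACTB/GAPDH/POLR2A, fitted bidirectionally against DMSO.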
# [6] = read-out: flavin-containing dimethylaniline monooxygenases 3 (FMO3), FMO3 (gene 2328); assay: LTEA_HepaRG_FMO3: Life Technologies and Expression Analysis (LTEA) Assay for flavin-containing dimethylaniline monooxygenases 3 (FMO3) using HepaRG (AID 2283453); details: mRNA level, 48 h; actives raise or lower the signal
# Method in brief: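 FMO3 transcript quantified by TaqMan qRT-PCR against three housekeeping genes after 48 h chemical exposure of HepaRG cells. Eight-point half-log series, top 100 uM, 0.5% DMSO vehicle; phenobarbital 1mM induction control; up- or down-regulation fitted.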
# [7] = read-out: Cytochrome P450 (CYP1A1), CYP1A1 (gene 1543); assay: LTEA_HepaRG_CYP1A1: Life Technologies and Expression Analysis (LTEA) Assay for Cytochrome P450 (CYP1A1) using HepaRG (AID 2283454); details: mRNA level, 48 h; actives raise or lower the signal
# Method in brief: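 Differentiated HepaRG cells in serum-free induction medium were exposed in duplicate for 48 h to eight half-log concentrations up to 100 uM in 0.5% DMSO. CYP1A1 mRNA was quantified by TaqMan qRT-PCR, normalized to ACTB, GAPDH and POLR2A.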
# [8] = read-out: CFLAR gene, CFLAR (gene 8837); assay: LTEA_HepaRG_CFLAR: Life Technologies and Expression Analysis (LTEA) Assay for CFLAR gene using HepaRG (AID 2283455); details: mRNA level, 48 h; actives raise or lower the signal
# Method in brief: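 Gain- or loss-of-signal changes in CFLAR transcript were fitted bidirectionally relative to 0.5% DMSO. Cells (HepaRG, duplicate wells) were dosed for 48 h across eight half-log concentrations topping at 100 uM; quantitation by TaqMan qRT-PCR.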
# [9] = read-out: Fatty acid synthase (Homo sapiens) (UniProt P49327); assay: LTEA_HepaRG_FASN: Life Technologies and Expression Analysis (LTEA) Assay for Fatty Acid Synthase (FASN) using HepaRG (AID 2283448); details: mRNA level, 48 h; actives raise or lower the signal
# Method in brief: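 Cells were plated, cultured 48 h, switched to serum-free induction medium, then dosed in duplicate (max 100 uM, half-log dilutions, 0.5% DMSO) for 48 h. RNA was then isolated and FASN quantified by qRT-PCR.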
# [10] = read-out: Cyclin D2 (CCND2), CCND2 (gene 894); assay: LTEA_HepaRG_CCND2: Life Technologies and Expression Analysis (LTEA) Assay for Cyclin D2 (CCND2) using HepaRG (AID 2283449); details: mRNA level, 48 h; actives raise or lower the signal;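 further: CCND2 transcript measured by TaqMan qRT-PCR and normalised to three housekeeping genes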
# Method in brief: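 In this HepaRG study, an eight-point concentration series (max 100 uM, 0.5% DMSO) is applied for 48 h. CCND2 mRNA change is derived by qRT-PCR normalised to ACTB, GAPDH and POLR2A.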
# Fatty acid synthase (Homo sapiens), sequence (P49327 whole entry, looked up): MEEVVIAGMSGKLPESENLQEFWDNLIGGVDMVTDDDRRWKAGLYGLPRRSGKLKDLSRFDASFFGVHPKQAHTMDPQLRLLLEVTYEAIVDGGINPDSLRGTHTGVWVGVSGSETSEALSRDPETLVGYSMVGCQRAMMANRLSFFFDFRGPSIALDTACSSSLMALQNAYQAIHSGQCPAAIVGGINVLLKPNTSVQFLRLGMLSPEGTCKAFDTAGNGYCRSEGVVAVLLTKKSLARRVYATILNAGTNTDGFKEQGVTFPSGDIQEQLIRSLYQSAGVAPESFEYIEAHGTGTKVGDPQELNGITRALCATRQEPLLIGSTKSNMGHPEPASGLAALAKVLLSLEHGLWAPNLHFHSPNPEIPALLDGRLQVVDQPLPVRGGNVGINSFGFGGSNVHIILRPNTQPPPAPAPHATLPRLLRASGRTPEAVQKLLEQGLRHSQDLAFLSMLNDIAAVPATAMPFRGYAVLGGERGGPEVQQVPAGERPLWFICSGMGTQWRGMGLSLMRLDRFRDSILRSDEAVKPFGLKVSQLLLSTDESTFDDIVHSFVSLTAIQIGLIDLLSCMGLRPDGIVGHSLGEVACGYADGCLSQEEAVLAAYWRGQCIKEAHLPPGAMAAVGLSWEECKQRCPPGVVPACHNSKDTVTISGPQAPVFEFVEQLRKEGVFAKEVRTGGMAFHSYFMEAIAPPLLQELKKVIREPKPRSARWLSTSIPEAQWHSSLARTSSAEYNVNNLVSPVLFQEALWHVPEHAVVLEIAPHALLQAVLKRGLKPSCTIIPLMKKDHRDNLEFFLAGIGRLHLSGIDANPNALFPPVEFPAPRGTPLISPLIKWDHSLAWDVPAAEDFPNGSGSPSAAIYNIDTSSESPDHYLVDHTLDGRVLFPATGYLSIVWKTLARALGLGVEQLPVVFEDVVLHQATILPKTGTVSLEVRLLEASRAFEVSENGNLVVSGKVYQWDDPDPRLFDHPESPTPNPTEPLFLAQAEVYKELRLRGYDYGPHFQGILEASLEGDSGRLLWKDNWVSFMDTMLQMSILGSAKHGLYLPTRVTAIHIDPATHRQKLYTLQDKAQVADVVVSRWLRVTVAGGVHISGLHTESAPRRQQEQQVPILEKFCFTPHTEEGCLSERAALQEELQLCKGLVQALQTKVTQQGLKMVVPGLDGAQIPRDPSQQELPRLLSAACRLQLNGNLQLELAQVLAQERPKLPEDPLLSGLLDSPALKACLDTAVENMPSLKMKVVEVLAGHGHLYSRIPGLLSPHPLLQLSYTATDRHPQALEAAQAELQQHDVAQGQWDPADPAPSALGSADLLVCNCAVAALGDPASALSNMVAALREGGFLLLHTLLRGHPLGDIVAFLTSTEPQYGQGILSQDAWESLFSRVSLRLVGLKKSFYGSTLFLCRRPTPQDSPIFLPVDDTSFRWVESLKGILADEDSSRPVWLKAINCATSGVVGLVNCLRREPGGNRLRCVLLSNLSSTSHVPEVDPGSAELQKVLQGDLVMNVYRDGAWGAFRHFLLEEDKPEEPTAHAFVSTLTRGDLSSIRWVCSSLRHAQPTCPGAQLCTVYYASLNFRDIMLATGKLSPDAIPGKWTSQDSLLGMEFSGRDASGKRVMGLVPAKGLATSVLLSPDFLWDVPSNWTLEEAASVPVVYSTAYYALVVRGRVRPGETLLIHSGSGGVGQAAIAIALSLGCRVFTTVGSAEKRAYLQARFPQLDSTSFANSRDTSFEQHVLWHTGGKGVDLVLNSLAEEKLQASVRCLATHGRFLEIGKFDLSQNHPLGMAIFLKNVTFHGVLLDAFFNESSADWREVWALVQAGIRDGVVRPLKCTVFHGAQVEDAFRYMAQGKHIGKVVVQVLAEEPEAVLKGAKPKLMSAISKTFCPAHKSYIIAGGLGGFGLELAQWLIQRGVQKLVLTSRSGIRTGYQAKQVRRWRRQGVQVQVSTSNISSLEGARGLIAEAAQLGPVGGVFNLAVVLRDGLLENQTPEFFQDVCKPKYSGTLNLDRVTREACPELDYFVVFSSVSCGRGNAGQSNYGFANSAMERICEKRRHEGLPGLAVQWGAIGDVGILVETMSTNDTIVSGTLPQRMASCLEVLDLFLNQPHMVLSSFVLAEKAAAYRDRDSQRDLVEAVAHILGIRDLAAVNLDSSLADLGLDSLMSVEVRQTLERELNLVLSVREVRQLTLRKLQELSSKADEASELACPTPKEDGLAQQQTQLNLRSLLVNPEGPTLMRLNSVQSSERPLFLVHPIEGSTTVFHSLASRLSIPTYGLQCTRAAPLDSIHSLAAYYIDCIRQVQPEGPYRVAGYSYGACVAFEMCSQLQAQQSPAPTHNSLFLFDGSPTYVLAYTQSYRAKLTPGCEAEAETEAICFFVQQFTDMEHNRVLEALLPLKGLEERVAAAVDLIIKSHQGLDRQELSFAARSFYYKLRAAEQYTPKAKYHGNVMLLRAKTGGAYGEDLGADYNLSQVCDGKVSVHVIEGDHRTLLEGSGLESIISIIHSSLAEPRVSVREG
structure (smiles),measurement,setting,value
COc1ccc(C(=O)c2ccccc2)c(O)c1,outcome,[1],inactive
Cc1ccc([N+](=O)[O-])cc1N,AC50,[1],30.2 µM (active)
same,outcome,[2],inactive
same,outcome,[3],inactive
same,outcome,[4],inactive
same,outcome,[5],inactive
same,outcome,[6],inactive
same,AC50,[7],25 µM (active)
same,outcome,[8],inactive
C1CNCCN1,outcome,[2],inactive
same,outcome,[9],inactive
same,outcome,[10],inactive
same,outcome,[3],inactive
same,outcome,[4],inactive
same,outcome,[5],inactive
same,outcome,[6],inactive
same,AC50,[7],73.1 µM (active)
same,outcome,[8],inactive
CC(C)(C)NC(=O)[C@H]1CC[C@H]2[C@@H]3CC[C@H]4NC(=O)C=C[C@]4(C)[C@H]3CC[C@]12C,AC50,[1],1.57 µM (active)
COc1ccc(-c2coc3cc(O)cc(O)c3c2=O)cc1,AC50,[1],1.81 µM (active)
C=CC(=O)OCCCCCCOC(=O)C=C,outcome,[1],inactive
CN(C)c1ccc2nc3ccc(=[N+](C)C)cc-3sc2c1,AC50,[1],0.617 µM (active)
CC(C)(c1ccccc1)c1ccc(Nc2ccc(C(C)(C)c3ccccc3)cc2)cc1,AC50,[1],1.84 µM (active)
O=C(O)c1cc(O)c2ccccc2c1O,AC50,[1],0.5 µM (active)
CCN1CN(CC)CN(CC)C1,outcome,[1],inactive
Nc1ccc(C(=O)O)cc1,outcome,[2],inactive
same,outcome,[9],inactive
same,outcome,[10],inactive
same,outcome,[3],inactive
same,outcome,[4],inactive
same,outcome,[5],inactive
same,outcome,[6],inactive
same,AC50,[7],77 µM (active)
same,outcome,[8],inactive
CCOC(=O)C1=NN(c2ccc(Cl)cc2Cl)C(C)(C(=O)OCC)C1 (configuration not stated),outcome,[1],inactive
C=C[C@@]1(C)CC(=O)[C@]2(O)[C@@]3(C)[C@@H](O)CCC(C)(C)[C@@H]3[C@H](O)[C@H](OC(C)=O)[C@@]2(C)O1,outcome,[1],inactive
O=C(OCc1ccccc1)c1ccc(O)cc1,AC50,[1],24.6 µM (active)
